Assay results: the antibiotic and cytotoxicity screens of Wong et al. (2023)
About 3,300 (8.5%) of roughly 39,000 compounds were called active. The list comes from a sample in which actives are over-represented; it also holds similar structures and randomly drawn compounds.

The compounds below were run on HepG2 (assay: cytotoxicity call (relative viability < 0.9)). Conditions: 10 µM.

| Compound | cytotoxicity call |
| --- | --- |
| C[C@@H]1CCCCO[C@@H](CN(C)CC2CCCCC2)[C@H](C)CN([C@H](C)CO)C(=O)c2cc(NC(=O)Nc3ccc(C(F)(F)F)cc3)ccc2O1 | active |
| C=C(NC(=O)C(=C)NC(=O)c1csc(C2=N[C@H]3c4csc(n4)[C@H]4NC(=O)c5csc(n5)[C@H](C(C)(O)[C@@H](C)O)NC(=O)[C@H]5CSC(=N5)C(=CC)NC(=O)[C@H]([C@@H](C)O)NC(=O)c5csc(n5)[C@]3(CC2)NC(=O)[C@H](C)NC(=O)C(=C)NC(=O)[C@H](C)NC(=O)[C@H]([C@H](C)CC)N[C@@H]2C=Cc3c([C@H](C)O)cc(nc3[C@H]2O)C(=O)O[C@@H]4C)n1)C(N)=O (some centres not stated) | active |
| C[C@@H]1CCCCO[C@@H](CN(C)Cc2ccc(Cl)c(Cl)c2)[C@@H](C)CN([C@H](C)CO)C(=O)c2cc(NC(=O)Nc3ccc(C(F)(F)F)cc3)ccc2O1 | inactive |
| CCc1nc2c(C)cc(N3CCN(CC(=O)N4CC(O)C4)CC3)cn2c1N(C)c1nc(-c2ccc(F)cc2)c(C#N)s1 | active |
| C[C@H](CO)N1C[C@H](C)[C@H](CN(C)Cc2ccc(C(F)(F)F)cc2)OCCCC[C@H](C)Oc2ccc(NC(=O)Nc3ccc(C(F)(F)F)cc3)cc2C1=O | active |
| C[C@H](CO)N1C[C@H](C)[C@@H](CN(C)C(=O)Nc2ccc3c(c2)OCO3)Oc2ccc(NC(=O)Cn3cnnn3)cc2C1=O | inactive |
| C[C@H]1CN([C@@H](C)CO)S(=O)(=O)c2ccc(C#Cc3cccc(F)c3)cc2O[C@@H]1CN(C)S(=O)(=O)c1ccccc1F | inactive |
| COc1ccc(S(=O)(=O)N(C)C[C@H]2OCCCC[C@H](C)Oc3ccc(NC(=O)NC4CCCCC4)cc3C(=O)N([C@H](C)CO)C[C@@H]2C)cc1 | inactive |
| Cc1ccc(S(=O)(=O)N(C)C[C@@H]2Oc3cc(C#Cc4ccccc4)ccc3S(=O)(=O)N([C@H](C)CO)C[C@H]2C)cc1 | inactive |
| C[C@@H]1CCCCO[C@H](CN(C)CC2CCCCC2)[C@H](C)CN([C@@H](C)CO)C(=O)c2cc(NS(=O)(=O)c3ccc(F)cc3)ccc2O1 | inactive |
| O/N=C/c1ccc2ccccc2c1 | inactive |
| C[C@@H]1CN([C@@H](C)CO)C(=O)Cc2cc(NC(=O)CCCN(C)C)ccc2O[C@H]1CN(C)Cc1ccc(Oc2ccccc2)cc1 | inactive |
| Cc1ccc(-c2nc(-c3ccc(Cl)cc3)cs2)cc1F | inactive |
| C[C@H](CO)N1C[C@H](C)[C@H](CN(C)S(=O)(=O)c2ccc(F)cc2)Oc2ccc(NC(=O)C3CC3)cc2CC1=O | inactive |
| CCC(=O)N1Cc2cc(C(=O)Nc3nccs3)nc(-c3cccc(-c4ccccc4OC)c3)c2[C@H]1CCO | inactive |
| C=CCOC(=O)[C@H]1[C@@H]2C(=O)O[C@@H](c3ccccc3)[C@@H](c3ccccc3)N2[C@@H](c2ccc(OCCOC(=O)[C@H]3C[C@H]4C(=O)N5CCC[C@H]5C(=O)N4[C@H]3c3ccc(O)cc3)cc2)[C@]12C(=O)Nc1ccc(I)cc12 | inactive |
| C[C@@H]1CN([C@@H](C)CO)C(=O)Cc2cc(NC(=O)C3CCCCC3)ccc2O[C@@H]1CN(C)S(=O)(=O)c1cn(C)cn1 | inactive |
| C[C@@H]1CN([C@@H](C)CO)C(=O)c2cc(NC(=O)CCCCCC(=O)Nc3ccccc3N)ccc2O[C@H]1CN(C)CC1CCCCC1 | inactive |
| C[C@H](CO)N1C[C@H](C)[C@H](CN(C)S(=O)(=O)c2cn(C)cn2)Oc2ncc(C#CCN(C)C)cc2C1=O | inactive |
| COc1ccc2nc(S(=O)Cc3ncc(C)c(OC)c3C)[nH]c2c1 (configuration not stated) | inactive |
| C[C@@H]1CN([C@H](C)CO)C(=O)c2cc(NS(=O)(=O)c3cn(C)cn3)ccc2O[C@H]1CN(C)S(=O)(=O)c1cccs1 | inactive |
| COC(=O)C1=C(C)NC(C)=C(C(=O)OC(C)(C)CN(C)CCC(c2ccccc2)c2ccccc2)[C@@H]1c1cccc([N+](=O)[O-])c1 | inactive |
| O=c1cc(-c2ccc(O)cc2)oc2cc(O)cc(O)c12 | inactive |
| COc1ccc(NC(=O)N(C)C[C@H]2OCCCC[C@@H](C)Oc3ccc(NC(=O)Cc4ccccc4)cc3C(=O)N([C@H](C)CO)C[C@@H]2C)cc1 | inactive |

| Compound | cytotoxicity call |
| --- | --- |
| C[C@@H]1CN([C@@H](C)CO)C(=O)c2cccc(NS(=O)(=O)c3ccc(F)cc3)c2O[C@@H]1CN(C)CC1CC1 | inactive |
| COCC(=O)N1C[C@H](C)[C@@H](OC)CN(C)C(=O)c2cc(NC(=O)c3ccc(F)cc3)ccc2OC[C@@H]1C | inactive |
| O=C(C[C@@H]1CC[C@@H]2[C@H](COC[C@@H](O)CN2S(=O)(=O)c2ccc(Cl)cc2)O1)N[C@@H]1CCN(Cc2ccccc2)C1 | inactive |
| C[C@@H]1CCCCO[C@H](CN(C)Cc2ccc(C(F)(F)F)cc2)[C@H](C)CN([C@H](C)CO)C(=O)c2cc(NC(=O)CCC(F)(F)F)ccc2O1 | inactive |
| Cc1ccc(S(=O)(=O)N2CCNCC2)cc1 | inactive |
| CCOC(=O)CC(=O)N1CCSC1COc1ccccc1OC (configuration not stated) | active |
| COc1ccc(S(=O)(=O)N(C)C[C@H]2Oc3ccc(NC(=O)CCC(F)(F)F)cc3CC(=O)N([C@H](C)CO)C[C@@H]2C)cc1 | inactive |
| CC(Cc1ccc(O)c(O)c1)(NN)C(=O)O (configuration not stated) | active |
| Cc1ccc(S(=O)(=O)Nc2ccc3c(c2)C(=O)N([C@H](C)CO)C[C@@H](C)[C@@H](CN(C)S(=O)(=O)c2ccc(Cl)cc2)OCCCC[C@@H](C)O3)cc1 | inactive |
| C[C@H]1CN([C@@H](C)CO)C(=O)c2cc(NC(=O)C3CCCCC3)ccc2O[C@@H]1CN(C)Cc1ccc(Oc2ccccc2)cc1 | inactive |
| CCc1nc2ccc(C(=O)Nc3ccc(OC)c(OC)c3)cn2c1N(CC)Cc1cccc(Br)c1 | inactive |
| CC(C)NC(=O)N[C@H]1CC[C@H](CCN)O[C@H]1CO | inactive |
| C[C@H]1CN([C@@H](C)CO)S(=O)(=O)c2ccc(C#Cc3ccccc3F)cc2O[C@@H]1CN(C)C(=O)Cc1cccnc1 | inactive |
| Cn1cnc(S(=O)(=O)N2C[C@H](O)COC[C@H]3O[C@@H](CC(=O)NCc4cc(F)cc(F)c4)CC[C@@H]32)c1 | inactive |
| CN1C[C@@H](O)COC[C@H]2O[C@@H](CC(=O)N3CCN(c4ccccc4)CC3)CC[C@@H]21 | inactive |
| C[C@@H]1CN([C@@H](C)CO)C(=O)Cc2cc(NC(=O)Nc3ccc4c(c3)OCO4)ccc2O[C@H]1CN(C)Cc1ccc(-c2ccccc2)cc1 | active |
| Nc1nc(N)c2nc(CNc3ccc(C(=O)NC(CCC(=O)O)C(=O)O)cc3)cnc2n1 (configuration not stated) | active |
| C[C@H](CO)N1C[C@H](C)[C@@H](CN(C)C(=O)Cc2cccnc2)Oc2cc(C#CC3(O)CCCC3)ccc2S1(=O)=O | inactive |
| C[C@@H]1CN([C@@H](C)CO)C(=O)c2cc(NC(=O)CCCN(C)C)ccc2O[C@@H](C)CCCCO[C@@H]1CN(C)C | inactive |
| C[C@H]1CCCCO[C@H](CN(C)C(=O)Nc2ccc(F)cc2)[C@@H](C)CN([C@@H](C)CO)C(=O)c2cc(NS(=O)(=O)c3ccc(Cl)cc3)ccc2O1 | active |
| COc1ccc([Si](C)(C)[C@@H]2[C@@H](CCOC(=O)NCCCCCC(=O)NO)O[C@@]3(C(=O)N(Cc4ccccc4)c4ccc(NC(=O)[C@@H](C)OC(=O)NCCCCCC(=O)NO)cc43)[C@H]2C)cc1 | inactive |
| C[C@H]1CN([C@@H](C)CO)C(=O)c2cc(NC(=O)c3ccncc3)ccc2O[C@@H]1CN(C)S(=O)(=O)c1cccs1 | inactive |
| C[C@H]1CN([C@@H](C)CO)C(=O)Cc2cc(NC(=O)Cc3cn(C)c4ccccc34)ccc2O[C@H]1CN(C)S(=O)(=O)c1cn(C)cn1 | inactive |
| C[C@H](CO)N1C[C@H](C)[C@@H](CN(C)S(=O)(=O)c2ccc(F)cc2)Oc2ncc(Br)cc2C1=O | inactive |
